Bioassay records as filed in PubChem.
This is a sample that favours compounds with a hit; in the whole collection about 7.4% have one here.
FLuc modulator – qHTS profiling assay for firefly luciferase inhibitor/activator using purifed enzyme and Km concentrations of substrates (counterscreen for miR-21 project) | Luciferin 4-monooxygenase (Photinus pyralis), P08659 | purified FLuc, Km substrates, luminescence inhibition | Potency, µM (doses to about 57.5 µM), inactives show at the highest dose activity change, negative = inhibition, most hits filed as inhibitors | actives 6.9% (n = 360,000);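 further: plate controls were vehicle for no effect and reference inhibitor for full effect; nearly all actives have a fitted effect of over 55% in size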
Target sequence (P08659 whole entry, looked up): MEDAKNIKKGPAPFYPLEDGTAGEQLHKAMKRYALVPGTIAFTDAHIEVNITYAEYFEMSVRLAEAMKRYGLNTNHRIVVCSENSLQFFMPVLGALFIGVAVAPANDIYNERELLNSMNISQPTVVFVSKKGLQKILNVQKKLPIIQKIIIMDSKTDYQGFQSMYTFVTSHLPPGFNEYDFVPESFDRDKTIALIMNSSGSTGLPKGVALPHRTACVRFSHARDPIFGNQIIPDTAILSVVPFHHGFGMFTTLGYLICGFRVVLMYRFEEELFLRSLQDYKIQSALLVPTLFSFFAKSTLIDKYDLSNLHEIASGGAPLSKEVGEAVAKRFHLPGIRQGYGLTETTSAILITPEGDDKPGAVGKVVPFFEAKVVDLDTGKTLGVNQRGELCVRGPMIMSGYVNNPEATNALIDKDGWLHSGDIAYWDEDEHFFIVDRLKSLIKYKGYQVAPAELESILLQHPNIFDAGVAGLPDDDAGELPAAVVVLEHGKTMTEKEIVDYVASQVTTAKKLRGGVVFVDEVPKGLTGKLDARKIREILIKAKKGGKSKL
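Purified P. pyralis luciferase, 10 nM final, with Km-level 10 uM D-luciferin and 10 uM ATP in 50 mM Tris acetate pH 7.5, 10 mM Mg acetate, 0.01% Tween-20, 0.05% BSA; 6-point qHTS titration about 60 µM downward; luminescence read.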
Rab9 prom act – qHTS Assay for Rab9 Promoter Activators. Huh7 Rab9 promoter-luciferase reporter, luminescence, 24 h. Potency, µM (titrated, usually from 9.22 µM), without a hit: at the top dose activation, negative = inhibition, actives largely listed as activators. actives 2.8% (n = 320,000). AID 485297, 2010; further: % of control where 0% means no effect; nearly all actives have a fitted effect of over 60% in size
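Rab9 promoter-driven luciferase in stably transfected Huh7 cells; 1500 cells/well rested 2 h, exposed to compound in DMSO for 24 h at 37 °C, 5% CO2. Luminescence read 10 min after adding luciferase reagent at ambient temperature.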
p53 reactivation – qHTS assay for re-activators of p53 using a Luc reporter; H1299 p53-A138V BP100-luciferase reporter, luminescence, 24 h; Potency, µM (titrated, usually from 92.2 µM), for inactives: top-dose activity change, positive = activation, hits mostly activators; actives 0.063% (n = 320,000); AID 504706, 2011; further: % of control where 0% means no effect; nearly all actives have a fitted effect of over 45% in size
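H1299 (p53-null), stable ts p53-A138V + BP100-Luc; 1000 cells/well, Opti-MEM/10% FBS; cpd 4 pt, 1:5; 24 h, 37 deg C, 5% CO2; detection reagent 10 min RT; luminescence.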
NPC1 prom act – qHTS Assay for NPC1 Promoter Activators | Huh7 NPC1 promoter luciferase reporter, 24 h | Potency, µM (highest dose often 9.22 µM), inactives show top-dose activation, usual class: activators | actives 2.4% (n = 320,000) | AID 485313, 2010; further: % of control where 0% means no effect; nearly all actives have a fitted effect of over 60% in size
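NPC1 promoter–luciferase Huh7 cells; 24 h compound; luminescence.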
SMN2 splice up – qHTS Assay for Enhancers of SMN2 Splice Variant Expression | HEK293 SMN2-luciferase splicing reporter, luminescence, 30-36 h | Potency, µM (top dose mostly 46.1 µM), for inactives: at the top dose activity change, positive = activation, usual class: activators | actives 2.8% (n = 210,000); further: % of control where 0% means no effect; nearly all actives have a fitted effect of over 55% in size
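HEK293 cells carry an SMN2 […]–luciferase reporter in which exon 7 inclusion puts luciferase in frame. Cells were plated 10-12 h before compound addition, then incubated 30-36 h at 37C. ONE-Glo luminescence was read; sodium butyrate at 4.5 mM final served as control.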
ELG1 genotoxic – qHTS screen for small molecules that induce genotoxicity in human embryonic kidney (HEK293T) cells expressing luciferase-tagged ELG1; HEK293T ELG1-luciferase reporter, luminescence, 16 h; Potency, µM (doses to about 46 µM), for the others: at the top dose activity change, positive = activation, actives largely listed as activators; actives 1.3% (n = 330,000); AID 504466, 2011; further: % of control where 0% means no effect; nearly all actives have a fitted effect of over 60% in size
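DMSO vehicle served as control against compound-treated ELG1-luciferase HEK293T cells; exposure lasted 16 hr at 37 °C and 5% CO2, followed by ONE-Glo luminescence detection after 30 min.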
Starred values were filed as active, the others as inactive; ? = inconclusive; · = no result given; [ ] = another dose, or the depositor's remark. The call rests on the fitted dose curve; in most records, active means well fitted curve in the direction sought with a large enough effect; inconclusive means small, poorly fitted or top-dose-only effect, or another doubt; inactive means no such curve, though single readings can be large; an effect the other way counts as inactive or inconclusive. Potency means the concentration at half of the fitted maximal effect.

SMILES	FLuc modulator	Rab9 prom act	p53 reactivation	NPC1 prom act	SMN2 splice up	ELG1 genotoxic
Cc1nc(Nc2ccccc2)c2nc(-c3ccccc3)n(CCCN3CCCCC3C)c2n1 (centres undefined)	·	·	·	·	-12%	·
CCCNC(=O)c1cc(-c2ccc(Br)cc2)on1	?	2.2µM*	?	2.2µM*	?	?
NC(=O)c1ccccc1NCC(=O)c1ccc(Cl)cc1	?	-9%	-2%	0%	·	0%
COc1ccc(Nc2nc(N)nc(CSc3nncn3C)n2)cc1	15µM*	?	?	17%	19%	21µM*
COc1ccc(N2CCN(c3csc4ccc(Cl)cc4c3=O)CC2)cc1	-20%	·	·	·	·	·
C[n+]1ccccc1/C=N\O	·	·	·	·	-9%[20.6 µM]	·
O=C(Nc1cccc(-c2nc3cccnc3s2)c1)c1cccc(Br)c1	0%	·	·	·	·	·
Cc1cc(=O)[nH]c(SCn2nnc3ccccc3c2=O)n1	1%	-11%	0%	-1%	12%	3%
O=C(NCCc1ccc(F)cc1)c1cc2ccccc2oc1=O	-3%	-1%	-2%	-5%	·	26%
CCOc1ccc(-c2cc(NC(=O)c3ccccc3)c(C(=O)OC)s2)cc1	2%	·	·	·	13%	·
O=C(Nc1nc2cc3c(cc2s1)OCCO3)C1CCCCC1	0.43µM*	0.32µM*	?	0.5µM*	·	?
Nc1ccc(N)c(Cl)c1	·	·	·	·	-10%	·
O=C(Nc1sc(-c2ccccc2)cc1C(=O)O)c1ccccc1	?	2.8µM*	?	3.2µM*	·	23%
Cc1cc(C(=O)COC(=O)c2ccccc2O)c(C)n1Cc1cccs1	0.085µM*	-40%	-10%	-23%	·	-11%
O=C1CNC(=S)N1Cc1cccc(Cl)c1	2%	-2%	6%	2%	·	-10%
C=CCc1ccc(OCCOc2cccc3ccc(C)nc23)c(OC)c1	11µM*	3%	5%	-2%	7%	-6%
O=C(CSc1ccccc1)Nc1nccs1	-16%	?	24%	14%	17%	7%
CC(C)(C)CC(=O)Nc1cccc(-c2cn3cccnc3n2)c1	11µM*	2.5µM*	5%	?	11µM*	?
COc1ccccc1OCC(=O)Nc1ccccn1	3.4µM*	3.2µM*	·	?	·	2.1µM*
C(=N\N1CCN(Cc2ccccc2)CC1)/c1ccccc1	?	29%	17%	7%	·	7%
CCOc1ccc(N2C(=O)S/C(=C\c3cccn3C)C2=O)cc1	-4%	29%	16%	12%	?	11%
CCOc1ccc(NC(=O)c2ccc3c(c2)CCN3S(C)(=O)=O)cc1	-8%	0%	9%	1%	·	-3%
COc1ccccc1N1CCN(c2nccc(C)n2)CC1	2%	6%	·	1%	·	1%
COc1ccccc1NC(=O)C1CCCN1C(=O)Nc1ccc(F)cc1 (centres undefined)	4%	6%	4%	-2%	·	2%
Cc1ccc(S(=O)(=O)CC(=O)Nc2ccccn2)cc1	1%	4%	-2%	-1%	·	-2%
SMILES	FLuc modulator	Rab9 prom act	p53 reactivation	NPC1 prom act	SMN2 splice up	ELG1 genotoxic
S=c1nc(NCCc2ccccc2Cl)c2ccccc2[nH]1	-10%	3.5µM*	13%	3.2µM*	·	9%
CC(C)Sc1nc(SCC(=O)O)c2c3c(sc2n1)COC(C)(C)C3	13µM*	?	12%	?	·	?
Cc1ccc(NC(=O)c2ccc3c(c2)CCN3S(C)(=O)=O)cc1C	15µM*	4µM*	·	2.5µM*	·	9%
Cc1ccsc1C(=O)N/N=C/c1ccc2c(c1)OCO2	1.5µM*	0.63µM*	?	0.71µM*	2.5µM*	2.3µM*
C=C[C@@H](C)[C@](C)(O)c1ccccc1	·	·	·	·	0%	·
O=C(Nc1cccc(-c2cn3ccccc3n2)c1)c1cccs1	3.4µM*	13%	13%	21%	·	?
O=C(c1cc(-c2ccco2)nc2ccccc12)N1CCCC(C(F)(F)F)C1 (centres undefined)	?	3%	2%	0%	·	-1%
Cc1ccccc1C(=O)Nc1ccccc1C(=O)N/N=C\c1ccco1	?	-5%	3%	1%	-4%	-1%
O=C(Nc1ccc2c(c1)OCO2)c1cnn2cccnc12	9.5µM*	1.6µM*	?	2.2µM*	11µM*	4.1µM*
O=C(COc1ccc2c(c1)CCC2)N1CCc2ccccc21	5.4µM*	1.1µM*	31%	2.8µM*	?	12µM*
COc1ccccc1/C=C/C(=O)NCCC1=CCCCC1	11µM*	3.2µM*	-1%	4µM*	11µM*	?
CCCCOc1ccc(C(=O)Nc2sc3c(c2C(=O)OCC)CCCCC3)cc1	-4%	·	·	·	4%	·
COc1ccc2cc(C(=O)NCc3ccco3)c(=Nc3ccc(C(=O)O)cc3)oc2c1	?	7%	?	7%	-34%	14%
CS/C(N)=N/N=C/c1cc(C)ccc1O	1.2µM*	0.16µM*	8%	1.1µM*	·	7.3µM*
CCC(CC)c1nnc(NC(=O)C2COc3ccccc3O2)s1 (centres undefined)	7.6µM*	1.3µM*	?	1.6µM*	?	?
Cc1cc(O)ccc1N/C=C/c1onc(C)c1[N+](=O)[O-]	?	2.5µM*	?	3.2µM*	20µM*	?
O=C(Cc1sc(-c2ccccc2)nc1-c1ccccc1)Nc1ccccc1	-19%	-4%	-5%	0%	12%	6%
O=C(O)CCN1C(=O)/C(=C\c2cccc(Oc3ccccc3)c2)SC1=S	24µM*	-7%	-9%	-6%	·	1%
CC1(C(=O)OCC(=O)Nc2ccc(C(N)=O)cc2)CC1(Cl)Cl (centres undefined)	4%	1%	-1%	-1%	92%	8%
CCOC(=O)c1c(-c2ccccc2)oc2ccc(OCC(O)CNCCN(C)C)cc12 (centres undefined)	1%	2%[1.84 µM]	-16%	2%	·	-1%
CCN(CC)C(=O)CSc1ncnc2sc(-c3ccccc3)cc12	11µM*	2.8µM*	21%	?	-10%	?
Cc1noc(C)c1C(=O)N1CCC2(CC1)CN(c1cccc(-c3ccccc3)c1)C2	·	·	·	·	-64%	·
O=c1oc2c(CN3CCCCC3)c(O)ccc2cc1-c1nc2ccccc2[nH]1	9.5µM*	?	16%	25%	·	?
